Here are results for 105 compounds from PubChem BioAssay AID686978 (National Center for Advancing Translational Sciences (NCATS), 2013).

Molecules are shown by their SMILES. Values joined by “and” are separate entries in the source; they are usually repeats but may differ in a detail not shown here. Equal values may be shown once. About 64,000 (15%) of roughly 420,000 compounds were called active. Another 27% or so got no clear call; they are omitted. Calls follow the shape of the dose curve; as a rule, active = well fitted inhibition curve with a large enough effect; inconclusive = small, poorly fitted or top-dose-only effect; inactive = flat fitted curve, though single readings scatter. A selection follows. A call without a number means that no potency is given here.
Potency is read from the fitted curve at half-maximal effect.

This test can be described thus: qHTS for Inhibitors of human tyrosyl-DNA phosphodiesterase 1 (TDP1): qHTS in cells in absence of CPT. Also: nearly all actives have a fitted effect of over 55% in size. As to conditions: DT40 Tdp1-/- hTDP1 cells, no CPT, ATP luminescence, 48 h; activity change, negative = growth inhibition: at 46.2 µM (top of the series). In a few lines: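 Chicken DT40 Tdp1-/- cells stably complemented with human TDP1 were seeded at 400 cells/well with DMSO in place of 20 nM camptothecin. After compound pinning, cells grew at least 48 hr at 37 °C; viability read by CellTiter-Glo luminescence.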
A general note: Quantitative high-throughput screening tests each substance at several concentrations.
Regarding `COc1ccccc1C(=O)NC(CCSC)C(=O)N1CCN(C(C)=O)CC1` (stereo not given), the Potency result was “inactive”.

Take `Cc1ccc(NS(=O)(=O)c2ccc(-c3coc(C)n3)cc2)c(C)c1`: the Potency entry is “inactive”.

Regarding `CN(c1ccccc1)c1nc(N)c([N+](=O)[O-])c(NCc2ccco2)n1`, the Potency result is “inactive”.

Consider `CC1(C(=O)O)CCN1C(=O)/C=C/c1ccccc1` (stereo not given), for which the Potency entry was “inactive”.

For the compound `CC(=O)NC(c1ccccc1)c1nc(-c2ccccc2C)cs1` (stereo not given), the Potency result is “inactive”.

On to `COc1ccc(N)c(C)c1`, for which the Potency entry is “inactive”.

Regarding `CCOc1nc(NCCN2CCOCC2)nc(Nc2ccc(C)cc2)n1`, the Potency result is “inactive”.

As to `C=CCOC(=O)N1CCC2CC1c1cc(-c3ccc(OC)cc3)ccc12` (stereo not given), the Potency was 16.4 µM (active).

For `COCCCNC(=O)C1CCC(CNS(=O)(=O)c2ccc(OC)cc2)CC1` (stereo not given), the Potency result is “inactive”.

For the compound `O=C(O)C1CCCN(CCC=C(c2ccccc2)c2ccccc2)C1` (stereo not given), the Potency result is “inactive”.

Regarding `COc1ccccc1C1CN(Cc2ccccc2O)Cc2ccccc2O1` (stereo not given), the Potency entry was “inactive”.

Take `O=C(Cn1c(=O)nc(-c2ccccc2)c2cc(Cl)ccc21)NCc1ccc(Cl)cc1`: the Potency is 23.1 µM (active).

Turning to `CN(CCc1ccccc1)c1ccc([N+](=O)[O-])cn1`, the Potency result was “inactive”.

As to `COc1cccc(NC(=O)Cn2c3ccc(F)cc3c3nc4n(c(=O)c32)CCS4)c1`, the Potency result was “inactive”.

As to `COc1ccccc1OCC(=O)OCc1cc(-c2ccco2)on1`, the Potency entry is “inactive”.

Turning to `O=c1cc(CO)oc(C(Nc2cccc([N+](=O)[O-])c2)c2ccccn2)c1O` (stereo not given), the Potency entry was “inactive”.

`CCOc1ccc(-n2c(SC(C)C(=O)OC)nc3c(c2=O)SCC3)cc1` (stereo not given): the Potency entry is “inactive”.

`NC(=O)c1ccc(NC(=O)COC(=O)C(Cc2ccccc2)NC(=O)c2ccccc2)cc1` (stereo not given): the Potency entry was “inactive”.

As for `CCOC(=O)Nc1ccc(NC(=O)OCC)cc1`, the Potency entry is “inactive”.

As to `Cc1ccc(-n2ncc3c(=O)n(-c4ccc(C)c(C)c4)c(-c4ccco4)nc32)cc1`, the Potency was 18.4 µM (active).

For the compound `O=C(Nc1nnc(COc2ccccc2)s1)Nc1ccccc1F`, the Potency entry is “inactive”.

Consider `O=C(NCCc1c[nH]c2ccccc12)C1CCN(Cc2ccc(Br)cc2)CC1`, for which the Potency was 16.4 µM (active).

Turning to `COCCCn1c(C(=O)NC2CCCCC2)cc2c(=O)n3cccc(C)c3nc21`, the Potency was 16.4 µM (active).

Turning to `CC1(C)Oc2ccc3ccc(=O)oc3c2/C(=N/O)C1=O`, the Potency entry is “inactive”.

As to `CN1CCN(c2ccc(S(=O)(=O)N3CCCCC3)cc2NC(=O)Cc2ccccc2F)CC1`, the Potency entry was “inactive”.

Consider `Cc1nn2c(=O)cc(COC(=O)c3ccccc3NC(=O)COc3ccccc3C)nc2s1`, for which the Potency result was “inactive”.

For the compound `CCOc1ccc(N2C(=O)CSC2=NC#N)cc1`, the Potency result was “inactive”.

As to `CCc1nc2c(=O)[nH]cnc2o1`, the Potency entry is “inactive”.

For the compound `Cc1nc2cc(NC(=O)NC3CC3)ccc2n1C`, the Potency entry is “inactive”.

With `CC(Oc1cccc(Cl)c1)C(=O)Nc1ccc(S(=O)(=O)Nc2ncccn2)cc1` (stereo not given), the Potency result is “inactive”.

For `Cc1cccc(C(=O)Nc2nnc(S(=O)(=O)N3CCCCCC3)s2)c1`, the Potency entry is “inactive”.

Take `O=C(CSC(=S)N1CCOCC1)c1cc(Br)cc(Br)c1O`: the Potency entry was “inactive”.

Regarding `CS(=O)(=O)Nc1ccccc1N=C(c1ccccc1)c1ccccc1`, the Potency result was “inactive”.

Take `CCOC(=O)c1[nH]cnc1C(=O)NC1CCCCC1`: the Potency result is “inactive”.

In the case of `CN(Cc1ccc(F)cc1)C(=O)COc1ccc2ccccc2c1`, the Potency result is “inactive”.

Consider `CN1OC[C@@H]2CN(C(=O)C(C)(C)C)[C@H](c3ccc(-n4ccnc4)cc3)C[C@@H]21`, for which the Potency entry was “inactive”.

Turning to `COc1ccc(C2c3c(oc4ccccc4c3=O)C(=O)N2Cc2ccc3c(c2)OCO3)cc1` (stereo not given), the Potency entry is “inactive”.

`COc1ccc(Cl)cc1-n1c(=S)sc2c(=O)n(-c3ccc(F)cc3)c(SCC(=O)O)nc21`: the Potency entry was “inactive”.

For `CC(Cc1cccs1)NC(=O)c1cccc(Cl)c1` (stereo not given), the Potency result is “inactive”.

Turning to `OCCN1CCOCCOCCN(CCO)CCN(CCO)CC1`, the Potency entry is “inactive”.

Take `CCCCNC(=O)Cn1nc(C)c(S(=O)(=O)N2CCOCC2)c1C`: the Potency result is “inactive”.

Consider `Cc1cc(C)cc(NC(=O)C2CCCN(S(=O)(=O)c3ccc4[nH]c(=O)ccc4c3)C2)c1` (stereo not given), for which the Potency entry is “inactive”.

Turning to `O=C(Nc1ccc(F)cc1)Nc1nnc([C@H]2C[C@H](O)[C@@H](CO)O2)s1`, the Potency entry was “inactive”.

Regarding `CCCCn1c(N)c(N(CCOC)C(=O)CSCC(=O)Nc2cccc(C)c2)c(=O)[nH]c1=O`, the Potency entry was “inactive”.

Take `COc1ccc2c(c1)c(=O)c(S(=O)(=O)c1ccc(F)cc1)cn2CC(=O)Nc1ccc(C)cc1C`: the Potency entry was “inactive”.

For `CCOc1ccc(N(C(=O)c2snc(C(N)=O)c2N)C(C(=O)NCC2CCCO2)c2c[nH]c3ccccc23)cc1` (stereo not given), the Potency was 3.66 µM (active).

In the case of `COc1ccc(-c2noc(CSc3nc4ccc(C)cc4[nH]3)n2)cc1`, the Potency was 11.6 µM (active).

Turning to `Cc1ccc(NC(=O)c2oc3ccccc3c2C)c([N+](=O)[O-])c1`, the Potency entry was “inactive”.

For the compound `CCCNC(=O)C1CC(=O)N(c2ccc(OCc3ccccc3)cc2)C1` (stereo not given), the Potency result is “inactive”.

For `CC1(C)CC(=O)C(C=NCCN2CCN(C(=S)Nc3cccc(Cl)c3)CC2)=C(O)C1`, the Potency entry is “inactive”.

As for `Cc1ccc(CSc2oc(-c3cccs3)nc2S(=O)(=O)c2ccc(C)cc2)cc1`, the Potency was 5.17 µM (active).

For `COc1cccc(NC(=O)Cn2c3ccccc3c3nc4n(c(=O)c32)CCS4)c1`, the Potency result is “inactive”.

`COP1(=O)C[C@@H](O)[C@@H](O)[C@@H](COCc2ccccc2)O1` (stereo not given in full): the Potency entry was “inactive”.

For the compound `COC(=O)c1ccc(COC(=O)c2cnccn2)cc1`, the Potency entry is “inactive”.

`CCn1c(Cc2ccccc2)nnc1SCC(=O)Nc1ccccc1`: the Potency result was “inactive”.

On to `CN(C(=O)COC(=O)c1cc(-c2ccco2)nc2ccccc12)C1CCS(=O)(=O)C1` (stereo not given), for which the Potency result was “inactive”.

As for `CCOC(=O)c1cc2occc2n1CC(=O)NC1CCC(C)CC1` (stereo not given), the Potency result was “inactive”.

As to `CSc1ccccc1OCc1cc(C(=O)N(C)CCc2c(C)n[nH]c2C)no1`, the Potency entry is “inactive”.

On to `O=C(CCC1CCCN(C(=O)c2ccc(F)c(F)c2)C1)N1CCN(c2ccccn2)CC1` (stereo not given), for which the Potency is 18.4 µM (active).

`Cc1nc2nc(C)c(CCC(=O)N3CCN(c4ccccc4)CC3)c(C)n2n1`: the Potency entry is “inactive”.

Take `COc1ccc(C(CNCC(=O)Nc2ccccc2F)N(C)C)cc1` (stereo not given): the Potency entry was “inactive”.

As to `CCOn1c(SC(C)C)nc2ccccc2c1=O`, the Potency entry is “inactive”.

Turning to `COc1cc2c(cc1OC)C(Cc1cc(OC)c(OC)cc1[N+](=O)[O-])=NCC2`, the Potency was 11.6 µM (active).

For the compound `COc1ccc(C(=O)Nc2nncs2)c(OC)c1`, the Potency entry was “inactive”.

Take `Cc1ccc(N2C(=O)CC(Nc3cccc4ccccc34)C2=O)cc1` (stereo not given): the Potency entry was “inactive”.

As to `Cc1ccc(S(=O)(=O)N2CCN(c3ncnc4ccccc34)CC2)cc1`, the Potency was 820 nM (active) and 1.26 µM (active).

Turning to `COC(=O)COc1cccc2c(=O)n(CC(=O)NCCc3ccc(OC)c(OC)c3)ccc12`, the Potency result was “inactive”.

Regarding `Cc1noc(C)c1C(=O)NC(C)c1ccc2c(c1)OCO2` (stereo not given), the Potency result is “inactive”.

With `COc1ccc(CCCNC(=O)C2Cc3c(-c4cccc(C(N)=O)c4)ccnc3O2)cc1` (stereo not given), the Potency is 16.4 µM (active).

Take `CNC(=O)C[C@H]1C(=O)N(Cc2ccccc2)C[C@@H]1CSC`: the Potency result is “inactive”.

For the compound `COc1ccc(C2CC(=O)Oc3ccc(C(C)(C)C)cc32)cc1` (stereo not given), the Potency result is “inactive”.

As to `CCn1c(SCC(=O)NC2CC2)nnc1-c1ccccn1`, the Potency entry was “inactive”.

For the compound `CCOC(=O)c1cc(-c2sc(NC(=O)c3ccccc3)nc2C)n(-c2ccc(Br)cc2)n1`, the Potency was 25.9 µM (active).

Turning to `CC(CCn1cccn1)NC(=O)CCc1nnc(CCc2ccccc2)o1` (stereo not given), the Potency entry was “inactive”.

Consider `COc1ccc(S(=O)(=O)NCC(c2ccco2)N2CCOCC2)cc1` (stereo not given), for which the Potency result was “inactive”.

Regarding `Cc1cc(Br)cn2c(Cc3ccccc3C(F)(F)F)c(-c3ccc(Cl)cc3)nc12`, the Potency result was “inactive”.

Take `O=S(=O)(Nc1ccccc1Br)c1cccs1`: the Potency entry was “inactive”.

As for `CN(C)S(=O)(=O)c1ccc(C(=O)N(Cc2cccnc2)c2nc3c(F)cc(F)cc3s2)cc1`, the Potency entry is “inactive”.

With `CS(=O)(=O)N1CCCC(C(=O)N2CCOCC2)C1` (stereo not given), the Potency entry is “inactive”.

On to `CCCNC(=O)c1ccc(Cl)c(Cl)c1`, for which the Potency entry was “inactive”.

For the compound `COc1ccc(C(=O)NN(C)c2nc(-c3ccccc3)cc(C)c2S(C)(=O)=O)cc1`, the Potency is 18.4 µM (active).

With `CCOC(=O)c1c(C)[nH]c(CCC(=O)NCCCN2CCN(c3cccc(Cl)c3)CC2)c1C`, the Potency was 16.4 µM (active).

As to `CCN(CC(=O)NC(C)C)C(=O)CCNC(=O)c1ccc(Cl)cc1`, the Potency result was “inactive”.

For `C/C(=N/OC(=O)c1cccc(C(F)(F)F)c1)c1cnccn1`, the Potency result is “inactive”.

As to `Cc1nn(Cc2ccc(F)cc2)c(C)c1NC(=O)c1cccnc1Cl`, the Potency entry was “inactive”.

As for `CCCNC(=O)C1(C)CCCN(C(=O)c2cccc(OC(C)=O)c2C)C1` (stereo not given), the Potency result was “inactive”.

Turning to `Cc1cccc(OC(=O)c2sc3ncn(C)c(=O)c3c2C)c1`, the Potency result is “inactive”.

With `CCOC(=O)/C(C#N)=C/c1cn(CCC(=O)O)nc1-c1ccc(Br)cc1`, the Potency entry is “inactive”.

For the compound `O=C1NC(CC(=O)N2CCC(n3c(C4CCC4)nc4cccnc43)CC2)c2ccccc21` (stereo not given), the Potency entry is “inactive”.

Regarding `Cc1nc2cnc(N3CCN(C)CC3)nc2n(CCC#N)c1=O`, the Potency entry was “inactive”.

Regarding `O=C(c1[nH]ncc1-c1ccc(Cl)cc1)C1CO1` (stereo not given), the Potency is 4.61 µM (active).

As for `Cc1cc(Br)ccc1NC(=O)c1cnc(N2CCN(c3ccccn3)CC2)c2ccccc12`, the Potency was 13 µM (active).

Take `CCOc1c(OC)cccc1C(=O)NCC1(c2ccccc2)CCCC1`: the Potency is 6.51 µM (active).

Turning to `CCCc1nc2c(C)cc(-c3nc4ccccc4n3C)cc2n1Cc1ccc(-c2ccccc2C(=O)O)cc1`, the Potency result is “inactive”.

With `CCN(CC)S(=O)(=O)c1ccc(N2CC(C(=O)NCc3cccnc3)CC2=O)cc1` (stereo not given), the Potency entry was “inactive”.

`CC(C)(C)NC(=O)COC(=O)c1cc(Cl)ccc1[N+](=O)[O-]`: the Potency result is “inactive”.

As for `COC(=O)CN1C(=O)[C@H]2[C@@H](/C=C/c3ccccc3)N3C(=O)CN(CC4CC4)C(=O)[C@@]3(Cc3ccccc3)[C@H]2C1=O`, the Potency result was “inactive”.

With `CCCC(=O)N1c2ccccc2NC2=C(C(=O)CCC2)C1c1ccc(F)cc1` (stereo not given), the Potency result is “inactive”.

Take `CC(=O)c1cc(C#N)c(SCC(=O)C(C)(C)C)nc1C`: the Potency is 3.16 µM (active).

Turning to `COc1ccccc1-c1nc(C#N)c(N2CCC(C(N)=O)CC2)o1`, the Potency result was “inactive”.

Take `CCc1ccc(Oc2coc3cc(OC(=O)c4cc5ccccc5oc4=O)ccc3c2=O)cc1`: the Potency result is “inactive”.

Take `O=C(O)c1cc(S(=O)(=O)N2CCCCCC2)c(Cl)cc1Cl`: the Potency result was “inactive”.

On to `CCOCCCN(C(=O)Cn1nnc(-c2ccc(OC)c(OC)c2)n1)C(CC)C(=O)NC1CCCC1` (stereo not given), for which the Potency entry is “inactive”.

Take `Cc1cc(C)n(Cc2cnc(N3CCOCC3)s2)n1`: the Potency result is “inactive”.

As for `CCSc1nc(O)c(C(c2cccc(OC)c2)c2c(O)nc(SCC)[nH]c2=O)c(=O)[nH]1`, the Potency entry is “inactive”.
